The source made the active and inactive calls.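 The calls were made as follows, unless noted: active = inhibition above 20% together with a positive visual image hit; inconclusive = visual image hit but inhibition not above 20%; inactive = no visual image hit.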
Assays:
[1] = inhibitors of TNFa-induced NFkB p65 translocation, primary screen, imaging, HUVEC, MLSMR starter and 10KST1 sets (AID 438); details: HUVEC TNFa-induced p65 nuclear translocation; cell count: measured here: nuclei count (cytotoxicity indicator), at 2.08 µM unless noted; inhibition: at 2 µM, stronger effect = higher value unless noted;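 also: compound added about 3h40 before a 20 min TNFalpha stimulation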;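 as to inhibition: signal is the nuclear over cytoplasmic p65 intensity ratio per well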
[2] = reduction of polyQ htt aggregates in cells – imaging, exon1htt(103Q)mCFP cells, high-content imaging, primary screen (AID 483;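 active = visual image review flags a hit and inhibition of aggregation exceeds 20%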;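 also: compound exposure lasted 3 days before fixation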;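 as to nuclei count: percent of the per-plate median nuclei count of sample wells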); details: exon1htt(103Q)mCFP cell line, aggregate imaging, at 2 µM; inhibition of aggregation: stronger effect = higher value; nuclei count: measured here: cell count, toxicity
[3] = endothelial E-selectin expression blockers – imaging, HUVEC, immunofluorescence, MLSMR starter and 10KST1 sets, primary screen (AID 487;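 active = visually confirmed hit in the image check and inhibition above 20%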;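 as to inhibition: signal is fraction of cell area covered by stained E-selectin grains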;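 as to nuclei count: 100% = median nuclei count of all wells on the same plate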); details: HUVEC TNFalpha-induced E-selectin immunofluorescence imaging, at 2 µM; inhibition: stronger effect = higher value; nuclei count: measured here: cell number, toxicity
[4] = biological target: Voltage-gated potassium channel subunit beta-2 (Rattus norvegicus) (UniProt P62483); test: inhibitors of rat Kvbeta2 reductase activity – biochemical, NADPH fluorescence, primary screen (AID 622;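 active = fluorescence slope higher than the sample average by over 3 SD, cut at about -0.22 in these data, passing the limit was not always enough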;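 also: slope of raw intensity against log time taken from 70 to 1610 s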); details: recombinant KvBeta, 4-cyanobenzaldehyde reduction, at 10 µM, stronger effect = higher value
[5] = biological target: Voltage-gated potassium channel subunit beta-2 (Rattus norvegicus) (UniProt P62483); test: enhancers of rat Kvbeta2 NADPH turnover – biochemical, NADPH fluorescence, primary screen (AID 623;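 active = NADPH fluorescence slope more negative than the mean of all samples by about 3 SD, 99.7% confidence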;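 also: fluorescence intensity change per second fitted from 20 to 320 s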); details: Recombinant KvBeta, NADPH fluorescence decrease slope, 10 min; at 10 µM; stronger effect = lower value
[6] = biological target: Alpha-2C adrenergic receptor (Homo sapiens) (UniProt P18825); test: compounds altering alpha2C-coupled GIRK flux – cell-based, HEK293 alpha2C/GIRK1/2, thallium flux, primary screen (AID 624;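 active = fluorescence slope after compound addition differing from the mean of all screened samples at 99.7% confidence, in either direction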;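 also: slope of fluorescence ratio to pre-addition baseline per second over 15 to 24 s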); details: thallium flux BTC fluorescence, at 10 µM, actives lie on both sides
[7] = blockers of RIG-like receptor reporter activation – cell-based, Sendai virus stimulus, luciferase, 10K MLSCN set, TLR/RLR signaling modifier project, primary screen (AID 602276;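 active = inhibition at or above 50% at 10 µM; inactive = inhibition below 50%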;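 also: firefly luciferase from ISG56 promoter only with Renilla not read in this screen; 0% = Sendai virus plus DMSO and 100% = medium plus DMSO without virus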); details: HEK293 RL24 IRF3 luciferase reporter, at 10 µM, stronger effect = higher value
[8] = TLR3 IRF3 reporter activation blockers – cell-based, poly I:C stimulus, luciferase, 10K MLSCN set, primary screen (AID 602277;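 active = inhibition of the reporter signal at or above 50%; inactive = inhibition below 50%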); details: HEK293-TLR3 RL24 IRF3 luciferase reporter, at 10 µM, stronger effect = higher value

Alpha-2C adrenergic receptor (Homo sapiens), sequence (P18825 whole entry, looked up): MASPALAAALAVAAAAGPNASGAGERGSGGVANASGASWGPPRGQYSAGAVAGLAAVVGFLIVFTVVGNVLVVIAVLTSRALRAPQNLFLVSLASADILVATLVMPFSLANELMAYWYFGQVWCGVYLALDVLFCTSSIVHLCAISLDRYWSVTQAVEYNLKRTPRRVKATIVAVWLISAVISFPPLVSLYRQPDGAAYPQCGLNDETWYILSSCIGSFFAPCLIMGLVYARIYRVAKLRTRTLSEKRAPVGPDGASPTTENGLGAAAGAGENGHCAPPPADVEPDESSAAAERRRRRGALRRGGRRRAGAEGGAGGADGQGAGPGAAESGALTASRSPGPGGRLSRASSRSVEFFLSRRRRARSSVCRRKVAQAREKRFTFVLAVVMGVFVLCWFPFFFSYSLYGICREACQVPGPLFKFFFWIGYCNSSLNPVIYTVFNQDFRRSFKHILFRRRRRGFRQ
Voltage-gated potassium channel subunit beta-2 (Rattus norvegicus), sequence (P62483 whole entry, looked up): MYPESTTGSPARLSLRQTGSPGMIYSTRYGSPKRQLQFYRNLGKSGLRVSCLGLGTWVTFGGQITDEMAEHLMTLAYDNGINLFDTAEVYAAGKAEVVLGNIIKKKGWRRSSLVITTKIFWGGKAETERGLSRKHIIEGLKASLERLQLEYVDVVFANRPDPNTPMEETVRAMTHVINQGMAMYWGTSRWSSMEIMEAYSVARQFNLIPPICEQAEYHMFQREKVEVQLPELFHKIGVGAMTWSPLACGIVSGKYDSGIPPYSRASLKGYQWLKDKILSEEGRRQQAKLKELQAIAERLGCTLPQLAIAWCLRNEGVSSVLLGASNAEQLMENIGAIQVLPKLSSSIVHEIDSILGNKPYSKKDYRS

| Structure (SMILES) | cell count [1] | inhibition [1] | inhibition of aggregation [2] | nuclei count [2] [%] | inhibition [3] | nuclei count [3] [%] | fluorescence slope [4] | NADPH fluorescence slope [5] | slope [6] | inhibition [7] | inhibition [8] |
| --- | --- | --- | --- | --- | --- | --- | --- | --- | --- | --- | --- |
| COc1ccc(N2CCN(CCCN)CC2)cc1 | 356 | 2.8% (inactive) | -5.7% (inactive) | 106 | -21% (inactive) | 113 | -0.603 (inactive) | -1.3e-05 (inactive) | 0.00595 (inactive) | 11.2% (inactive) | 15.4% (inactive) |
| CCCCn1c(O)c(C=NC2CCCCC2N)c(=O)[nH]c1=O (stereo not drawn) | 747 | -6% (inactive) | 4.3% (inactive) | 113 | -67.3% (inactive) | 119 | -0.61 (inactive) | -4e-05 (inactive) | 0.00682 (inactive) | 8.89% (inactive) | 26.1% (inactive) |
| Cc1ccc2nc(N3CCN(C)CC3)[nH]c2c1 | 369 | -15.9% (inactive) | 5.5% (inactive) | 87.6 | 5.8% (inactive) | 97.7 | -0.506 (inactive) | 4.2e-05 (inactive) | 0.00535 (inactive) | -66.5% (inactive) | -98.1% (inactive) |
| C=CCn1c(O)c(C(C)=NCCCO)c(=O)[nH]c1=O | 631 | 5.7% (inactive) | -3.2% (inactive) | 108 | -110% (inactive) | 156 | -0.467 (inactive) | -4.7e-05 (inactive) | 0.00383 (inactive) | -1.46% (inactive) | 16.8% (inactive) |
| c1cncc(CNC2=NCCCCC2)c1 | 315 | 2.9% (inactive) | 2.4% (inactive) | 114 | -154% (inactive) | 127 | -0.469 (inactive) | -0.000124 (inactive) | 0.0069 (inactive) | 5.89% (inactive) | 24.1% (inactive) |
| CC(=NCc1ccc2c(c1)OCO2)c1c(O)n(C)c(=O)n(C)c1=O | 629 | -10.8% (inactive) | 0.7% (inactive) | 94.1 | 5.3% (inactive) | 97.5 | -0.409 (inactive) | 1.3e-05 (inactive) | 0.00333 (inactive) | 20.7% (inactive) | 25.9% (inactive) |
| CCCC(C)C1C(C#N)=C(N)Oc2c1c(=O)oc1ccccc21 (stereo not drawn) | 547 | -13.2% (inactive) | 9.9% (inactive) | 86.4 | -29.8% (inactive) | 108 | -0.422 (inactive) | 2.9e-06 (inactive) | 0.00396 (inactive) | 7.33% (inactive) | 22.2% (inactive) |
| CCC(=NCC1CCCO1)c1c(O)n(Cc2ccccc2)c(=O)[nH]c1=O (stereo not drawn) | 707 | -6% (inactive) | 6.5% (inactive) | 97.1 | -57.1% (inactive) | 120 | -0.512 (inactive) | -5.3e-05 (inactive) | 0.00608 (inactive) | -5.89% (inactive) | 19.3% (inactive) |
| CCOc1c(P(=S)(N(C)C)N(C)C)c(C)nn1-c1ccccc1 | 305 | -5.2% (inactive) | 4.6% (inactive) | 108 | -3.3% (inactive) | 112 | -0.345 (inactive) | 8e-06 (inactive) | 0.0033 (inactive) | 13.8% (inactive) | 16.7% (inactive) |
| CCCCn1c(O)c(C(C)=NC(Cc2c[nH]c3ccccc23)C(=O)OC)c(=O)[nH]c1=O (stereo not drawn) | 536 | -3.4% (inactive) | 9.6% (inactive) | 79.6 | 33.5% (inactive) | 112 | -0.499 (inactive) | 1.8e-05 (inactive) | 0.00457 (inactive) | 0.703% (inactive) | 14.9% (inactive) |
| COc1ccc(S(=O)(=O)NC(CC(=O)N2CCC3(CC2)OCCO3)c2ccco2)cc1 (stereo not drawn) | 633 | 6.7% (inactive) | 16.2% (inactive) | 86.8 | -121% (inactive) | 144 | -0.451 (inactive) | -0.000345 (inactive) | 0.00534 (inactive) | 17.9% (inactive) | 22.1% (inactive) |
| COc1ccc(CN2CCN(c3ccccc3F)CC2)c(OC)c1 | 420 | 7.1% (inactive) | -8.1% (inactive) | 109 | -39% (inactive) | 125 | -0.38 (inactive) | 4.4e-05 (inactive) | 0.00736 (inactive) | 4.18% (inactive) | 24.2% (inactive) |
| CN1C(=O)N(C)C(=O)C2(Cc3ccccc3N3CCOCC32)C1=O (stereo not drawn) | 547 | -5.7% (inactive) | -30.5% (inactive) | 92.5 | -43.9% (inactive) | 148 | -0.363 (inactive) | 3.8e-05 (inactive) | 0.00653 (inactive) | 16.2% (inactive) | 24.6% (inactive) |

Reference: PubChem BioAssay
